Hits are enriched below; roughly 1.2% of the tested compounds scored in any of these assays.
TRb SRC2 PPI: disrupts binding of human TR beta to SRC2. TRbeta-SRC2 peptide binding, fluorescence polarization; receptor liganded with 1 µM T3. Potency, µM (top dose mostly 106 µM), hits mostly inhibitors. hit rate 0.065% among 280,000; note: nearly all actives have a fitted effect of over 50% in size
Target sequence (P10828 whole entry, looked up): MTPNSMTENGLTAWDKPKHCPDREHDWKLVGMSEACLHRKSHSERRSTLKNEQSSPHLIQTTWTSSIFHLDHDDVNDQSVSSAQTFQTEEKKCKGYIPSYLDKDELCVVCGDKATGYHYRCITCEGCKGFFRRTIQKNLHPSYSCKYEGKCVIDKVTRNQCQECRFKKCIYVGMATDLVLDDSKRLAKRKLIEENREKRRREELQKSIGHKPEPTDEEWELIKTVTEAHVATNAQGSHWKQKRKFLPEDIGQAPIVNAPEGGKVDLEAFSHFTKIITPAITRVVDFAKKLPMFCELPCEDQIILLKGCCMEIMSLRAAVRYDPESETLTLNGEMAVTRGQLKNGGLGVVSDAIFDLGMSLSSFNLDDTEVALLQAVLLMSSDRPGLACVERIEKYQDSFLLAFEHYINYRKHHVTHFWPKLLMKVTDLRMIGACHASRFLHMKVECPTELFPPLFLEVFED
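Human TRb ligand-binding domain (0.6 uM) is mixed with 20 nM Texas Red SRC2 peptide and 1 uM T3; after compound addition and 5 hr at ambient temperature, polarization is measured and normalized to unbound and bound controls.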
VDR inhibitor: vitamin D3 receptor (human) inhibition; VDR-SRC2-3 peptide fluorescence polarization, 2 h; Potency, µM, hits mostly inhibitors; hit rate 0.93% among 400,000
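Reagent solutions, kept cold and dark, are dispensed first; compounds are then pinned in at 23 nl, plates briefly spun, and incubated 2 h at ambient temperature. Inhibition of VDR–SRC2-3 peptide binding is read by fluorescence polarization.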
RGS12 GoLoco inh: blocks human Gai1 binding to RGS12 GoLoco peptide, red readout; P63096; Gai1:RGS12 GoLoco peptide FP, rhodamine, 10 min; Potency, µM (highest dose often 61.6 µM), most hits filed as inhibitors; hit rate 0.44% among 230,000; AID 880; active = well fitted inhibition curve with a large enough effect, not every such curve was filed as active; inactive = no such curve, though single readings can be large or run the other way; note: nearly all actives have a fitted effect of over 30% in size
GCN5L2 inh: inhibitors of human GCN5L2 histone acetyltransferase; hit rate 0.21% among 390,000; Q92830; Potency, µM (titrated, usually from 58.9 µM), most hits filed as inhibitors; GCN5L2 HAT assay, ThioGlo1 CoA-SH fluorescence
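ThioGlo1-coupled HAT assay: 20nM GCN5L2, 70uM acetyl-CoA, 75uM H3(1-25) peptide, pH 7.5. Fluorescence read at 340/540nm at start and after 20 min at room temperature.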
TexasRed fluor: counter-screen for TRb-SRC2 inhibitors: fluorescence interference; TRb/SRC2 Texas Red total fluorescence interference; Potency, µM (series often up to 106 µM); hit rate 0.29% among 280,000; active = well fitted curve in either direction with a large enough effect; inconclusive = small, poorly fitted or top-dose-only effect
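Human TRβ ligand-binding domain (0.6 uM) and Texas Red SRC2 peptide (20 nM) in Tris buffer with 1 uM T3 and 5% DMSO were incubated with pinned compound for 5 hr at ambient temperature. Total fluorescence was computed as S + 2P (555/632 nm).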
A number is an active result; n = inactive; u = inconclusive; x = not tested or not shown; [ ] = another dose, or the depositor's remark. Unless noted, calls come from the whole dose curve; as a rule, active = well fitted curve in the direction sought with a large enough effect; inconclusive = small, poorly fitted or top-dose-only effect, or another doubt; inactive = no such curve, though single readings can be large; an effect the other way counts as inactive or inconclusive.

SMILES | TRb SRC2 PPI | VDR inhibitor | RGS12 GoLoco inh | GCN5L2 inh | TexasRed fluor
COc1ccc2c(c1)OC(C)(C)C(c1ccccc1)C2c1ccc(OCCN2CCCC2)cc1 (configuration not stated) | x | n | x | n | x
C[C@H](NC(=O)c1ccc(Cl)c(Cl)c1)c1ccc(-c2ccccc2)cc1 | x | x | n[14.2 µM] | x | x
Cc1ccc(Cl)cc1N1CCN(C(=O)C2CCN(S(=O)(=O)c3cccc4nonc34)CC2)CC1 | n | n | x | n | 7.9µM[quencher]
COc1ccc(/C=C(/C(=O)c2cccs2)N2C=CC=CC2=C(C#N)C#N)cc1 | n | u | x | n | n
CCOC(=O)Cn1c(C)[n+](C)c2cc(Cl)c(Cl)cc21 | n | n | n | n | n
COc1ccc(Cn2nnnc2C(c2ccccn2)N2CCN(c3ccc(O)cc3)CC2)cc1 (configuration not stated) | x | n | x | x | x
COc1cc(-c2nc(S(=O)(=O)c3ccc(Cl)cc3)c(N3CCOCC3)o2)cc(OC)c1OC | n | n | n | n | n
CCCn1cc(S(=O)(=O)c2ccc(C)c(C)c2)c(=O)c2cc(F)c(N3CCCCC3)cc21 | n | n | x | n | 282µM[quencher]
COC(=O)/C=C\c1cc(O)ccc1O | n | u | n | u | n
CC(COc1ccc(C(C)(C)C)cc1)OS(=O)OCCCl (configuration not stated) | n | x | x | x | n
c1csc(CNc2ncnc3ccc(-c4ccc5c(c4)OCO5)cc23)c1 | n | n | n | n | n
CN(C)CC1CC/C(=C\c2ccc(O)cc2)C1=O (configuration not stated) | x | 22µM | x | x | x
O=c1c2ccccc2sn1-c1cc(S(=O)(=O)N2CCOCC2)ccc1N1CCCCC1 | x | 28.2µM | x | x | x
CCOc1ccc(C2=C(C(=O)CC)Sc3nncn3N2C(=O)CC)cc1 | n | n | x | n | n
C=CC(=O)NC(C)(C)Cc1ccccc1 | n | n | n | 17.8µM | n
O=C1c2ccccc2C(=O)N1c1cccc(O)c1 | x | n | x | x | x
CCCCn1c(-c2ccc(OC)cc2)nc2c(=O)n(C)c(=O)[nH]c21 | x | 50.1µM | x | n | x
COc1ccc(-c2nn3c(-c4cc(-c5ccccc5)n[nH]4)nnc3s2)cc1 | x | n | x | x | x
O=C(NCCCn1ccnc1)c1cc(-c2cccs2)on1 | n | n | n | 2.24µM | n
COc1ccc(C(=O)N2CCC[C@@]3(CCN(c4cccc(-c5ccccc5)c4)C3)C2)cc1 | x | 39.8µM | n | n | x
Cn1c(Cl)cnc1C1CC(=O)c2cc(Cl)ccc2O1 (configuration not stated) | n | 79.4µM | n | n | n
COc1cc(/C=C2\C(=N)N3N=C(S(C)(=O)=O)SC3=NC2=O)ccc1OC(=O)c1ccco1 | x | 79.4µM | x | n | x
N#Cc1c([N+](=O)[O-])cc([N+](=O)[O-])cc1S(=O)(=O)Cc1ccccc1 | x | 40µM | x | 14µM | x
Cc1cc(C2(c3cc(C)c(O)cc3C)OS(=O)(=O)c3ccccc32)c(C)cc1O | n | x | n | x | n
C[C@H]1Cc2c(COc3ccccc3)nc3c(c2CO1)CN(C(=O)C1CC1)CC3 | n[11.2 µM] | x | n[14.2 µM] | x | n[11.2 µM]
SMILES | TRb SRC2 PPI | VDR inhibitor | RGS12 GoLoco inh | GCN5L2 inh | TexasRed fluor
CC(C)(C)c1nnc(NC(=O)c2ccc3c(c2)OCO3)s1 | x | 79.4µM | x | u | x
CC(=O)Oc1ccc2nonc2c1OC(C)=O | x | 1.4µM | x | x | x
COC(=O)c1ccc(/C=N/NC(=S)NC(C)C)cc1 | n | 25µM | n | n | n
COC(=O)c1ccc(-c2nc3cc(Cl)c(N)cc3s2)cc1 | n | n | n | n | n
CC1=C(\C=C/C(C)=C/C=C\C(C)=C\C(=O)O)C(C)(C)CCC1 | n | 17.8µM | n | n | n
C(=N\Nc1nc(Nc2ccccc2)nc(N2CCOCC2)n1)/c1c[nH]c2ccccc12 | n | n | n | n | n
COc1ccc(C#Cc2cnc(Cl)c3cncnc23)cc1OC | x | n | x | x | x
C[C@H](Cc1nc2c(cnn2-c2ccccc2Cl)c(=O)[nH]1)C(F)(F)F | n | u | x | n | u
CC(C)C[C@H](NC(=O)[C@H](Cc1cnc[nH]1)NC(=O)[C@@H](N)Cc1cnc[nH]1)C(=O)NCC(=O)NCC(=O)N[C@@H](C)C(=O)N[C@@H](CCCCN)C(=O)N[C@@H](CCC(N)=O)C(=O)N[C@@H](C)C(=O)NCC(=O)N[C@@H](CC(=O)O)C(=O)N[C@H](C(=O)O)C(C)C | n | n | x | n | n
CCCCCCC(O)CCCCCCCCCCC(=O)OC (configuration not stated) | n | x | x | x | n
O=C=NCCCCCCN=C=O | n | x | x | x | n
O=C(c1ccc(-c2ccc([N+](=O)[O-])cc2)o1)N1CCCCCCC1 | x | 35.5µM | x | n | x
C[N+]1(CCCCSc2ccc(O)cc2)CCCCC1 | n | n | 0.63µM | n | n
CC(=O)Nc1ccc(S(=O)(=O)NC2=NCN(C(C)C)CN2)cc1 | n | n | x | n | 12.6µM[quencher]
O=C(c1ccc(Cl)cc1)C1CCN(C(=O)C2CC2)CC1 | n | n | n | 14µM | n
CCOC(=O)C1=C(C)Nc2nc(SCC)nn2C1c1ccc(OC)cc1 (configuration not stated) | n | n | n | n | n
O=C(O)/C(Cc1ccc([N+](=O)[O-])cc1)=N/O | x | x | n[14.2 µM] | x | x
Cc1cc(Sc2ccc([N+](=O)[O-])cn2)ccc1Br | x | n | x | x | x
CCCCC1=CC2=C(OC(C)=O)C(=O)C(C)(OC(=O)c3ccc(Cl)nc3)C(=O)C2=CO1 (configuration not stated) | n | u | n | x | n
Cc1ccc(C(=O)NCC(=O)OCN2C(=O)c3ccccc3C2=O)cc1C | x | n | x | n | x
CCc1cc(=S)n2c([nH]c3ccccc32)c1C#N | n | u | n | 28µM | n
NC(N)=NC[C@H](N)C(=O)O | x | x | n[14.2 µM] | x | x
COC(=O)COc1ccc(C(C2C(=O)CC(C)(C)CC2=O)C2C(=O)CC(C)(C)CC2=O)cc1 | x | 50µM | x | n | x
CCCN1CNc2c(c(=O)[nH]c(=S)n2CCc2cccc(C)c2)C1 | x | n | x | x | x
O=S(=O)(Nc1cc(Br)cc2cccnc12)c1ccccc1 | x | n | x | x | x
Nc1c(C(=O)NCC2CCCO2)sc2nc3c(c(-c4ccco4)c12)CC/C3=C\c1ccco1 (configuration not stated) | n | u | n | u | 11.2µM[quencher]
CN(C(=O)CCc1ccccc1F)C1CCCN(Cc2ccccc2F)C1 (configuration not stated) | x | 35.5µM | x | n | x
CSc1sc2ccccc2[n+]1CCCS(=O)(=O)[O-] | n | 35.5µM | n | n | n
c1ccc(N=c2nc(-c3ccccc3)n(-c3ccccc3)s2)cc1 | x | n | x | x | x

Bioassay records as filed in PubChem.
